Experimental data from PubChem BioAssay.
Calls of active or inactive are those of the source.

What was measured:
[1] = test system: Human papillomavirus type 1a protein E7 (residues 44-93); experiment: HPV1a E7 fragment binders on microarrays, primary screen, biochemical, small-molecule microarray, residues 44-93, 635 nm fluorescence (AID 1108); conditions: small-molecule microarray binding, fluorescence 635 nm; higher = more signal;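 note: E7 fragment applied at 1 µg/mL in TBST for 1 h at 4 C; score combines spot fluorescence with its signal to noise ratio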
[2] = modulators of HCV replicon luciferase signal, primary screen, HCV replication inhibitor project, Huh7 cells, luciferase reporter (AID 1109); conditions: 48 h, higher = more signal;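 note: huh7 hepatoma cells harbouring a luciferase neomycin HCV replicon reporter; luciferase luminescence as measure of HCV replicon replication; test concentration not given here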
[3] = target: Left-right determination factor 2 (Homo sapiens) (UniProt O00292); experiment: LEFTY2 binders on small-molecule microarrays, primary screen, biochemical, small-molecule microarray, 635 nm fluorescence scan (AID 1110); conditions: LEFTY2 binding, higher = more signal
Sequence of Left-right determination factor 2 (Homo sapiens) (O00292 whole entry, looked up): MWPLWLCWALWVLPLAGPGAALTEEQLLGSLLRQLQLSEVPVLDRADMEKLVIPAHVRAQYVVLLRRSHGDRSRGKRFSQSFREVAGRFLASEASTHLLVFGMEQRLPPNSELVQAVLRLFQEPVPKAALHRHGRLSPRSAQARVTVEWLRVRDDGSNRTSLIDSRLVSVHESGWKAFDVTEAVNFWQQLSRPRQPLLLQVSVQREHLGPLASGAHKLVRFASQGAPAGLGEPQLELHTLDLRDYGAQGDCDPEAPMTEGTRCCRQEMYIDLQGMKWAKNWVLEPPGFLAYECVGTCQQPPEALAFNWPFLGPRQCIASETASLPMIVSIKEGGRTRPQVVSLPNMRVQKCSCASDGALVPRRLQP

[4] = target: Calmodulin-1 (Homo sapiens) (UniProt P0DP23); experiment: CALM1 binders on microarrays, EGTA buffer, profiling panel, biochemical, small-molecule microarray, Cy5-labelled CALM1 (AID 1111); conditions: Cy5-CALM1 binding fluorescence, higher = more signal;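 note: labelled calmodulin applied in Tris saline Tween buffer holding calcium plus EGTA and DTT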
[5] = target: Calmodulin-1 (Homo sapiens) (UniProt P0DP23); experiment: calcium-bound CALM1 binders on microarrays, profiling panel, artefact control for SMM control-protein annotation, biochemical, small-molecule microarray, Cy5-labelled CALM1, plus calcium (AID 1112); conditions: Cy5-CALM1 binding fluorescence, higher = more signal;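 note: score merges spot fluorescence with signal to noise from triplicate slides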
[6] = small-molecule microarray binders of probe aWnt5a, primary screen, biochemical, biotinylated probe, 635/667 nm fluorescence (AID 1113); conditions: higher = more signal;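 note: score merges 667 nm fluorescence intensity with signal-to-noise per printed feature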
[7] = small-molecule microarray binders of probe aShh, primary screen, biochemical, biotinylated probe, 635/667 nm fluorescence (AID 1114); conditions: higher = more signal;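 note: probe is biotin-labelled aShh protein from a stem cell growth factor screen; measures binding of labelled protein to compounds printed on the slide; score merges feature fluorescence at 667 nm with signal-to-noise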
[8] = small-molecule microarray binders of probe aNog, primary screen, biochemical, biotinylated probe, 635/667 nm fluorescence (AID 1115); conditions: higher = more signal;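 note: probe is biotinylated aNog protein used at 0.15 µg/mL for 1 h at 4 C; z-score combines 667 nm fluorescence of each spot with its signal to noise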
[9] = target: Torsin-1A-interacting protein 1 (Homo sapiens) (UniProt Q5JTV8); experiment: LAP1 binders from COS7 cell lysate, primary screen, small-molecule microarray, 635/667 nm fluorescence (AID 1116); conditions: COS7-hLAP1 lysate binding, 635 nm fluorescence, higher = more signal
Sequence of Torsin-1A-interacting protein 1 (Homo sapiens) (Q5JTV8 whole entry, looked up): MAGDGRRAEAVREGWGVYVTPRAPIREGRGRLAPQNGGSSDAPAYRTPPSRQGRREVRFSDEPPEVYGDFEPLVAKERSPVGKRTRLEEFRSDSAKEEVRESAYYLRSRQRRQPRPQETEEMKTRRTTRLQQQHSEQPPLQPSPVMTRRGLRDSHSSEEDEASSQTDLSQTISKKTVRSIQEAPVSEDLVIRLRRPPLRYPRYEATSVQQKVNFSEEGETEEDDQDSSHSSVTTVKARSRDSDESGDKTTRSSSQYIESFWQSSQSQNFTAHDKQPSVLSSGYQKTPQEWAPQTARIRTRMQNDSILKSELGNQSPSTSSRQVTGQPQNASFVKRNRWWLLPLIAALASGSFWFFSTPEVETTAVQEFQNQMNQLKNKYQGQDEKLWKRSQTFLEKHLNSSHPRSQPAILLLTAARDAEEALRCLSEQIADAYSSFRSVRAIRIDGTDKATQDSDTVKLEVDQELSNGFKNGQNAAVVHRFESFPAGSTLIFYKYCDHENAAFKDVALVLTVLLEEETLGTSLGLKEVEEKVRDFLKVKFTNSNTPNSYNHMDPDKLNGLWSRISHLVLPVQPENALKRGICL

[10] = target: Alpha-bungarotoxin (Bungarus multicinctus) (UniProt P60615); experiment: alpha-bungarotoxin binders on microarray, profiling panel, artefact control for SMM control protein annotation, biochemical, small-molecule microarray, Alexa647 label, 635/667 nm fluorescence (AID 1117); conditions: alpha-BTX-A647 binding fluorescence, higher = more signal
Sequence of Alpha-bungarotoxin (Bungarus multicinctus) (P60615 whole entry, looked up): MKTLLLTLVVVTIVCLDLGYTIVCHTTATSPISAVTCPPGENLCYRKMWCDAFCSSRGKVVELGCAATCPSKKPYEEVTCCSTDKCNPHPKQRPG

Albumin (Bos taurus) = Albumin (Bos taurus) (UniProt P02769); experiment: bovine serum albumin binders on microarray, profiling panel, artefact control for SMM control protein annotation, biochemical, small-molecule microarray, Alexa647 label, 635/667 nm fluorescence (AID 1118); conditions: BSA-A647 binding, fluorescence 635 nm, higher = more signal;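 note: score merges 667 nm emission intensity and signal-to-noise per printed compound spot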
Sequence of Albumin (Bos taurus) (P02769 whole entry, looked up): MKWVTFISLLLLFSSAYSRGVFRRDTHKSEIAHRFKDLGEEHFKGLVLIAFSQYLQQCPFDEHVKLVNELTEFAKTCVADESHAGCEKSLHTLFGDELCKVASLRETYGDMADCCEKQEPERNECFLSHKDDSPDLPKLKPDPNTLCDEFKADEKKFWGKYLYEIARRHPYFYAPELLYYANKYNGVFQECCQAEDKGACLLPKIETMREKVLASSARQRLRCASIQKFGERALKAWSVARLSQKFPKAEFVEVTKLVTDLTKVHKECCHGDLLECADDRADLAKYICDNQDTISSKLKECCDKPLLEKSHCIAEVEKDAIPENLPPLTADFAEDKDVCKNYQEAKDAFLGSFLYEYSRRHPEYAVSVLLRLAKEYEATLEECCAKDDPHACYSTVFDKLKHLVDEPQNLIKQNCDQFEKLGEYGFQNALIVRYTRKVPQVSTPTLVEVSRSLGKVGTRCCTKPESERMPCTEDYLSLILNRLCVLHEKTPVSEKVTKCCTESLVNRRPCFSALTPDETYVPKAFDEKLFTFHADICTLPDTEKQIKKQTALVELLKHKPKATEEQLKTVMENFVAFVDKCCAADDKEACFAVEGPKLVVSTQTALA

[11] = small-molecule microarray binders of probe aXIP, primary screen, biochemical, NeuroSMM set, 635/667 nm fluorescence (AID 1119); conditions: higher = more signal, called active from +8 up or from −8 down;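 note: probe is the protein aXip251-270 applied at 1 µg/mL to compound-printed slides; binding of probe to printed compounds measured as 667 nm fluorescence plus signal to noise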
[12] = small-molecule binders of probe aNOTCH3, primary screen, biochemical, small-molecule microarray, 635/667 nm fluorescence (AID 1120); conditions: higher = more signal;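 note: probe is a biotin-tagged antibody raised against NOTCH3 rather than NOTCH3 protein; score merges spot fluorescence near 667 nm with spot signal to noise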
[13] = small-molecule binders of probe aNOTCH2, primary screen, biochemical, small-molecule microarray, 635/667 nm fluorescence (AID 1121); conditions: higher = more signal;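 note: score merges feature fluorescence read at 667 nm with its signal to noise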
[14] = target: Carbonic anhydrase 2 (Homo sapiens) (UniProt P00918); experiment: CAII small-molecule binders, profiling panel, biochemical, small-molecule microarray, Alexa647-labelled CAII (AID 1122); conditions: CAII-A647 binding fluorescence, higher = more signal
[15] = COS7 lysate on small-molecule microarray, probe aHis, 635 nm (AID 1123); conditions: COS7 cell lysate, fluorescence, higher = more signal;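 note: z-score combines 667nm fluorescence intensity with signal-to-noise per printed compound spot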
[16] = compound binding in COS7 lysate, probe aLAP1, primary screen, cell lysate, small-molecule microarray (AID 1124); conditions: probe aLAP1, fluorescence, higher = more signal;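 note: lysate comes from COS7 cells expressing LAP1 and is applied at 0.3 µg/mL; score merges spot fluorescence near 667 nm with signal-to-noise over triplicate slides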
Sam68 (KHDRBS1) = experiment: Sam68 small-molecule binders, primary screen, biochemical, small-molecule microarray, 635 nm fluorescence (AID 1125); conditions: small-molecule microarray binding, higher = more signal;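 note: score merges 667 nm channel intensity with signal to noise over triplicate slides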
[17] = test system: Chordin-like protein 2 (CHRDL2); experiment: CHRDL2 small-molecule binders, primary screen, biochemical, small-molecule microarray, 635 nm fluorescence (AID 1126); conditions: small-molecule microarray binding, fluorescence 635 nm; higher = more signal;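 note: printed compound slides probed with Chrdl2 protein at 4 µg/mL for 1 h at 4 C; score merges 667 nm emission intensity with signal to noise over three replicate slides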
[18] = target: Concanavalin-A (Canavalia ensiformis) (UniProt P02866); experiment: ConA small-molecule binders, primary screen, artefact control for SMM control protein annotation, biochemical, small-molecule microarray, Alexa647 label, 635 nm (AID 1127); conditions: ConA-A647 binding fluorescence, higher = more signal;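 note: z combines 667 nm emission intensity with signal-to-noise across three replicate slides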
Sequence of Concanavalin-A (Canavalia ensiformis) (P02866 whole entry, looked up): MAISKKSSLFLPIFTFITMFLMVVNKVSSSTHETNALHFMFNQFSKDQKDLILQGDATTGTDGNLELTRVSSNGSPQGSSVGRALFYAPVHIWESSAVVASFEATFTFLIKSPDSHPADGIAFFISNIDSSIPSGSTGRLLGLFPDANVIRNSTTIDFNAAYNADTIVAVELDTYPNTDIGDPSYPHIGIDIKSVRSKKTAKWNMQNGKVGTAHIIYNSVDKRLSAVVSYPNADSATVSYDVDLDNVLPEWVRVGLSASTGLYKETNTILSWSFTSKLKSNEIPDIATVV

Row | SMILES | composite z-score [1] | z-score [2] | composite z-score [3] | composite z-score [4] | composite z-score [5] | composite z-score [6] | composite z-score [7] | composite z-score [8] | composite z-score [9] | composite z-score [10] | composite z-score (Albumin (Bos taurus)) | composite Z-score [11] | composite z-score [12] | composite z-score [13] | composite z-score [14] | composite z-score [15] | composite z-score [16] | composite z-score (Sam68 (KHDRBS1)) | composite z-score [17] | composite z-score [18]
1 | CC(C)C(CO)N1C(=O)[C@@H]2[C@H]3C(=O)OCC=C[C@H]3OC23C=CCN(c2ccc4ccccc4c2)C(=O)[C@@H]13 (stereo not given in full) | -0.177 | -0.453 | -0.425 | -0.468 | -0.367 | -0.148 | -0.283 | -0.463 | -1.05 | -0.256 | -0.524 | 0.508 (inactive) | -0.193 | -0.155 | 0.561 | -0.572 | 0.42 | -0.878 | -1.32 | -0.362
2 | C=C(C(=O)CC[C@@H](OC(=O)c1cccnc1)c1ccc(CO)o1)C(C)C | 1.03 | -1.24 | 0.46 | -0.478 | -0.835 | -0.139 | -0.0701 | 0.337 | 1.35 | 0.346 | 0.0207 | 0.278 (inactive) | 0.101 | -0.0698 | 0.614 | 0.583 | 0.697 | 1.24 | 0.584 | 0.383
3 | COc1cc(CO)cc(I)c1O[C@H]1C=C(C(=O)NCCO)C[C@@H](N(CCc2cccc(F)c2)C(=O)CCC2CCCC2)[C@@H]1O | 1.43 | -4.65 | 0.195 | 2.15 | 2.16 | 0.277 | 0.0952 | -0.144 | 2.99 | -0.242 | -0.526 | 0.687 (inactive) | 0.13 | -0.0596 | 0.117 | 1.29 | 1.88 | 1.3 | 1.32 | 0.444
4 | CCCC[C@H]1OB(O)C[C@H]2C1=C(C)Cn1c(=O)n(-c3ccccc3)c(=O)n12 | 0.422 | -0.759 | 0.648 | -0.305 | -0.406 | -0.215 | -0.0035 | -0.426 | 0.363 | -0.149 | 0.242 | -0.426 (inactive) | -0.236 | -0.177 | -0.159 | 0.549 | 0.144 | 0.401 | 0.77 | 0.0577
5 | CC(c1ccccc1)C(O)C1C=CC2C(=O)N(Cc3ccccc3)C(=O)C2N1n1cnnc1 (stereo not given) | 1.12 | -0.562 | 0.202 | -0.133 | 0.13 | 0.0657 | 0.297 | 0.49 | 0.0111 | 0.512 | 0.405 | 0.171 (inactive) | 0.178 | -0.046 | 0.415 | 1.06 | -0.0771 | 0.669 | -0.226 | 0.851
